# This excerpt belongs to a sample that is enriched for the strongest signals.
# B1: AT3G09350(27) (Arabidopsis thaliana), Q84J81 (protein)
# chain: MAKDGPNWDGLLKWSLSHADGTRPTRQLSEEDRKWFMEAMQSQTVDVVKRMKEITLVMQTPEQVLVEHGVTPEDIQDLLDELQEHVESIDMANDLHSIGGLVPLLSFLKNSHANIRAKAADVVSTIVQNNPRSQELVMETNALESLLSNFTSDTDIHARTQALGAISSLIRHNKPGVTAFKLANGYAGLRDALASDSVRFQRKALNLLQYLLQEDDSDRSIATGLGFPRVMMHLASSDDAEIREAALRGLLELSREKNDGSSSIDKSDEKLRQLLEERIKGITLMSQEDLETVKEERQLVDLLWSICYNEPSSLREKGLVVLPGEDALPPDVASKLFEPPLRASAANRNATEKKDEPMKLLGP
# B2: HHA (Hippeastrum hybrid) (protein)
# chain: MQQDCNLVLYDVDKPIWASNTGGLARDCHLNMQSDGNLVVYAPRNQVIWASNTQGENGNYVCILQKDRNVVIYGTARWATGTNIHGAGIVGVPGSAPQNTTAEMIKLVRKYLITK
# Experiments:
# Test in all cases: glycan array binding signal (z-score within array); higher = stronger binding
# Conditions in all cases: glycan notation: IUPAC condensed, linker removed
# GalNAc(b1-4)GlcNAc = molecular target: GalNAc(b1-4)GlcNAc
# Summary of the method: (§1)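 From the Consortium for Functional Glycomics database, 3228 arrays were curated, keeping only those whose protein sequence was available. Binding is given as a within-array Z-score averaged across arrays sharing a protein sequence and across linkers. Negative Z-scores can be read as non-binding.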
# GlcA(b1-3)GlcNAc = molecular target: GlcA(b1-3)GlcNAc
# Summary of the method: as §1
# [1] = molecular target: GlcNAc(a1-3)Gal(b1-4)GlcNAc
# Summary of the method: as §1
# [2] = molecular target: GlcNAc(b1-3)Gal(b1-4)GlcNAc(b1-3)Gal(b1-4)GlcNAc(b1-2)Man(a1-3)[GlcNAc(b1-3)Gal(b1-4)GlcNAc(b1-3)Gal(b1-4)GlcNAc(b1-2)Man(a1-6)]Man(b1-4)GlcNAc(b1-4)GlcNAc
# Summary of the method: as §1
# [3] = molecular target: GlcNAc(b1-3)Gal(b1-4)GlcNAc(b1-3)Gal(b1-4)GlcNAc(b1-3)Gal(b1-4)GlcNAc(b1-2)Man(a1-3)[GlcNAc(b1-3)Gal(b1-4)GlcNAc(b1-3)Gal(b1-4)GlcNAc(b1-3)Gal(b1-4)GlcNAc(b1-2)Man(a1-6)]Man(b1-4)GlcNAc(b1-4)GlcNAc
# Summary of the method: as §1
# [4] = molecular target: GlcNAc(b1-4)[GlcNAc(b1-6)]GalNAc
# Summary of the method: as §1
# GlcNAc(b1-6)GalNAc = molecular target: GlcNAc(b1-6)GalNAc
# Summary of the method: as §1
# [5] = molecular target: Neu5Ac(a2-3)Gal(b1-3)GlcNAc(b1-2)Man(a1-3)[GlcNAc(b1-4)][Neu5Ac(a2-3)Gal(b1-3)GlcNAc(b1-2)Man(a1-6)]Man(b1-4)GlcNAc(b1-4)GlcNAc
# Summary of the method: as §1
# [6] = molecular target: Neu5Ac(a2-3)Gal(b1-4)GlcNAc(b1-2)[Neu5Ac(a2-3)Gal(b1-4)GlcNAc(b1-6)]Man(a1-6)[Neu5Ac(a2-3)Gal(b1-4)GlcNAc(b1-2)Man(a1-3)][GlcNAc(b1-4)]Man(b1-4)GlcNAc(b1-4)GlcNAc
# Summary of the method: as §1
# [7] = molecular target: Neu5Ac(a2-3)Gal(b1-4)GlcNAc(b1-3)Gal(b1-4)GlcNAc(b1-3)Gal(b1-4)GlcNAc
# Summary of the method: as §1
# [8] = molecular target: Neu5Ac(a2-3)Gal(b1-4)GlcNAc(b1-3)Gal(b1-4)[Fuc(a1-3)]GlcNAc
# Summary of the method: as §1
# [9] = molecular target: Neu5Ac(a2-3)Gal(b1-4)[Fuc(a1-3)]GlcNAc(b1-6)[Neu5Ac(a2-3)Gal(b1-3)]GalNAc
# Summary of the method: as §1
# [10] = molecular target: Neu5Ac(a2-3)[GalNAc(b1-4)]Gal(b1-4)GlcNAc
# Summary of the method: as §1
# [11] = molecular target: Neu5Ac(a2-6)Gal(b1-4)GlcNAc(b1-2)Man(a1-3)[Neu5Ac(a2-6)Gal(b1-4)GlcNAc(b1-2)Man(a1-6)]Man(b1-4)GlcNAc(b1-4)GlcNAc
# Summary of the method: as §1
# [12] = molecular target: Neu5Ac(b2-6)Gal(b1-4)GlcNAc
# Summary of the method: as §1
# [13] = molecular target: Neu5Ac9Ac(a2-6)Gal(b1-4)GlcNAc
# Summary of the method: as §1
# Fuc(a1-2)Gal = molecular target: Fuc(a1-2)Gal
# Summary of the method: as §1
# [14] = molecular target: Fuc(a1-2)Gal(b1-4)GlcNAc(b1-2)Man(a1-3)[Fuc(a1-2)Gal(b1-4)GlcNAc(b1-2)Man(a1-6)]Man(b1-4)GlcNAc(b1-4)GlcNAc
# Summary of the method: as §1
# [15] = molecular target: Fuc(a1-2)Gal(b1-4)GlcNAc6S
# Summary of the method: as §1
# [16] = molecular target: Fuc(a1-2)[GalNAc(a1-3)]Gal
# Summary of the method: as §1
# [17] = molecular target: Fuc(a1-2)[GalNAc(a1-3)]Gal(b1-3)GalNAc(b1-3)Gal(a1-4)Gal(b1-4)Glc
# Summary of the method: as §1
# [18] = molecular target: Fuc(a1-2)[GalNAc(a1-3)]Gal(b1-4)GlcNAc(b1-2)Man(a1-3)[Fuc(a1-2)[GalNAc(a1-3)]Gal(b1-4)GlcNAc(b1-2)Man(a1-6)]Man(b1-4)GlcNAc(b1-4)GlcNAc
# Summary of the method: as §1
# [19] = molecular target: Fuc(a1-3)[Gal(b1-4)]GlcNAc(b1-3)GalNAc
# Summary of the method: as §1
# [20] = molecular target: Fuc(a1-3)[Gal(b1-4)]GlcNAc(b1-4)Gal(b1-4)[Fuc(a1-3)]GlcNAc(b1-4)Gal(b1-4)[Fuc(a1-3)]GlcNAc
# Summary of the method: as §1
# [21] = molecular target: Fuc(a1-3)[GalNAc(b1-4)]GlcNAc
# Summary of the method: as §1
# [22] = molecular target: Fuc(a1-3)[GalNAc(b1-4)]GlcNAc6S
# Summary of the method: as §1
# [23] = molecular target: Gal(a1-4)Gal(b1-4)GlcNAc(b1-3)Gal(b1-4)Glc
# Summary of the method: as §1
# [24] = molecular target: Gal(b1-4)GlcNAc(b1-2)Man(a1-6)[Man(a1-3)]Man(b1-4)GlcNAc(b1-4)GlcNAc
# Summary of the method: as §1
# [25] = molecular target: Gal(b1-4)GlcNAc(b1-3)[Gal(b1-4)GlcNAc(b1-6)]GalNAc
# Summary of the method: as §1
# [26] = molecular target: Gal(b1-4)GlcNAc(b1-6)Gal(b1-4)GlcNAc(b1-6)GalNAc
# Summary of the method: as §1
# GalNAc4S6S(b1-4)GlcNAc = molecular target: GalNAc4S6S(b1-4)GlcNAc
# Summary of the method: as §1
# GalNAc6S(b1-4)GlcNAc = molecular target: GalNAc6S(b1-4)GlcNAc
# Summary of the method: as §1
# [27] = molecular target: GlcNAc(a1-6)Gal(b1-4)GlcNAc
# Summary of the method: as §1
# [28] = molecular target: GlcNAc(b1-2)Man(a1-3)[GlcNAc(b1-2)Man(a1-6)]Man(b1-4)GlcNAc(b1-4)[Fuc(a1-6)]GlcNAc
# Summary of the method: as §1
# [29] = molecular target: GlcNAc(b1-3)Gal(b1-4)GlcNAc(b1-2)Man(a1-3)[GlcNAc(b1-3)Gal(b1-4)GlcNAc(b1-2)Man(a1-6)]Man(b1-4)GlcNAc(b1-4)[Fuc(a1-6)]GlcNAc
# Summary of the method: as §1
# [30] = molecular target: GlcNAc(b1-3)Gal(b1-4)GlcNAc(b1-3)Gal(b1-4)GlcNAc(b1-3)Gal(b1-4)GlcNAc(b1-3)Gal(b1-4)GlcNAc(b1-2)[GlcNAc(b1-3)Gal(b1-4)GlcNAc(b1-3)Gal(b1-4)GlcNAc(b1-3)Gal(b1-4)GlcNAc(b1-3)Gal(b1-4)GlcNAc(b1-6)]Man(a1-6)[GlcNAc(b1-3)Gal(b1-4)GlcNAc(b1-3)Gal(b1-4)GlcNAc(b1-3)Gal(b1-4)GlcNAc(b1-3)Gal(b1-4)GlcNAc(b1-2)Man(a1-3)]Man(b1-4)GlcNAc(b1-4)[Fuc(a1-6)]GlcNAc
# Summary of the method: as §1
# [31] = molecular target: GlcNAc(b1-3)Gal(b1-4)GlcNAc(b1-6)[GlcNAc(b1-3)]Gal(b1-4)GlcNAc
# Summary of the method: as §1
# [32] = molecular target: GlcNAc(b1-3)[GlcNAc(b1-6)]GlcNAc(b1-4)GlcNAc
# Summary of the method: as §1
# GlcNAc(b1-4)GlcNAc = molecular target: GlcNAc(b1-4)GlcNAc
# Summary of the method: as §1
# [33] = molecular target: Man(a1-2)Man(a1-3)[Man(a1-6)]Man(a1-6)[Man(a1-2)Man(a1-3)]Man(b1-4)GlcNAc(b1-4)GlcNAc
# Summary of the method: as §1
# [34] = molecular target: Man(a1-2)Man(a1-6)[Man(a1-3)]Man(a1-6)[Man(a1-2)Man(a1-2)Man(a1-3)]Man
# Summary of the method: as §1
# [35] = molecular target: Man(a1-2)Man(a1-6)[Man(a1-3)]Man(a1-6)[Man(a1-2)Man(a1-2)Man(a1-3)]Man(b1-4)GlcNAc(b1-4)GlcNAc
# Summary of the method: as §1
# Man(a1-3)[Man(a1-6)]Man = molecular target: Man(a1-3)[Man(a1-6)]Man
# Summary of the method: as §1
# [36] = molecular target: Man(a1-3)[Man(a1-6)]Man(a1-6)[Man(a1-2)Man(a1-3)]Man(b1-4)GlcNAc(b1-4)GlcNAc
# Summary of the method: as §1
# [37] = molecular target: Man(a1-3)[Man(a1-6)]Man(a1-6)[Man(a1-3)]Man
# Summary of the method: as §1
binder,measurement,setting,value
B1,glycan array binding signal (z-score),GalNAc(b1-4)GlcNAc,7.59
same,glycan array binding signal (z-score),GlcA(b1-3)GlcNAc,-0.957
same,glycan array binding signal (z-score),[1],-0.46
same,glycan array binding signal (z-score),[2],0.28
same,glycan array binding signal (z-score),[3],0.057
same,glycan array binding signal (z-score),[4],-0.008
same,glycan array binding signal (z-score),GlcNAc(b1-6)GalNAc,0.847
same,glycan array binding signal (z-score),[5],-0.8
same,glycan array binding signal (z-score),[6],-0.435
same,glycan array binding signal (z-score),[7],0.446
same,glycan array binding signal (z-score),[8],-0.305
same,glycan array binding signal (z-score),[9],0.415
same,glycan array binding signal (z-score),[10],-0.121
same,glycan array binding signal (z-score),[11],0.535
same,glycan array binding signal (z-score),[12],0.639
same,glycan array binding signal (z-score),[13],-0.732
B2,glycan array binding signal (z-score),Fuc(a1-2)Gal,-0.215
same,glycan array binding signal (z-score),[14],0.036
same,glycan array binding signal (z-score),[15],-0.207
same,glycan array binding signal (z-score),[16],-0.21
same,glycan array binding signal (z-score),[17],-0.213
same,glycan array binding signal (z-score),[18],-0.159
same,glycan array binding signal (z-score),[19],-0.17
same,glycan array binding signal (z-score),[20],-0.255
same,glycan array binding signal (z-score),[21],-0.196
same,glycan array binding signal (z-score),[22],-0.214
same,glycan array binding signal (z-score),[23],-0.203
same,glycan array binding signal (z-score),[24],3.97
same,glycan array binding signal (z-score),[25],-0.247
same,glycan array binding signal (z-score),[26],-0.191
same,glycan array binding signal (z-score),GalNAc4S6S(b1-4)GlcNAc,-0.218
same,glycan array binding signal (z-score),GalNAc6S(b1-4)GlcNAc,-0.209
same,glycan array binding signal (z-score),[1],-0.2
same,glycan array binding signal (z-score),[27],-0.203
same,glycan array binding signal (z-score),[28],-0.168
same,glycan array binding signal (z-score),[29],-0.147
same,glycan array binding signal (z-score),[30],-0.124
same,glycan array binding signal (z-score),[31],-0.185
same,glycan array binding signal (z-score),[32],-0.264
same,glycan array binding signal (z-score),GlcNAc(b1-4)GlcNAc,-0.211
same,glycan array binding signal (z-score),[33],3.35
same,glycan array binding signal (z-score),[34],2.72
same,glycan array binding signal (z-score),[35],3.81
same,glycan array binding signal (z-score),Man(a1-3)[Man(a1-6)]Man,5.62
same,glycan array binding signal (z-score),[36],5.57
same,glycan array binding signal (z-score),[37],5.35
